GALK inhibitor: galactokinase (human) inhibition. Purified GALK, Kinase-Glo residual ATP luminescence. P51570. 270,000 tested, 0.007% active. Potency, µM (series often up to 57.5 µM), inactives show top-dose activity change, negative = inhibition, actives largely listed as inhibitors
Target sequence (P51570 whole entry, looked up): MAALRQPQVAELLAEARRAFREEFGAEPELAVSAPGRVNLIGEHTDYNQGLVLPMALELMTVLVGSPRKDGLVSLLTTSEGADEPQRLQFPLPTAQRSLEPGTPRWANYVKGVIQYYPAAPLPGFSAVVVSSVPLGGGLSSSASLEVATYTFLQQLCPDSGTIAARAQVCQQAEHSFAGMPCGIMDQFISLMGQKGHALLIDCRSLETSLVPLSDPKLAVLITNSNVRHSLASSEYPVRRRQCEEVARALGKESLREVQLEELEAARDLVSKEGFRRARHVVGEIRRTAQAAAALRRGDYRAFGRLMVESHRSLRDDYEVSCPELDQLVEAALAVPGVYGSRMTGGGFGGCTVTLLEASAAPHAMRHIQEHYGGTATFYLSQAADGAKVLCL
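Human GALK (5 nM) with 35 uM ATP and 100 uM galactose in 20 mM HEPES pH 8.0, 5 mM MgCl2, 60 mM NaCl, 1 mM DTT, 0.01% BSA. After 1 h at room temperature, leftover ATP was read by Kinase-Glo Plus luminescence.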
PKM2 activator: PKM2 (human) enzyme activation. purified PKM2, Kinase-Glo ATP luminescence, activation; response scale: 0% is enzyme alone, no compound. Potency, µM (doses to about 57.5 µM), inactives show top-dose activation, actives largely listed as activators. P14618. AID 1631. 260,000 tested, 0.34% active; note: nearly all actives have a fitted effect of over 55% in size
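Kinase-Glo luminescence reports ATP generated from ADP (0.1 mM) and PEP (0.5 mM) by purified hPK-M2 after 1 h at room temperature, pH 7.2 imidazole buffer; intermediate enzyme activity allows detecting inhibitors and activators.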
Apoferritin bind: binds horse apoferritin like a general anesthetic; P02791; apoferritin/1-aminoanthracene competitive binding, fluorescence; Potency, µM (highest dose often 77.5 µM), without a hit: at the top dose activity change, negative = displacement, hits mostly inhibitors; 350,000 tested, 0.074% active; note: nearly all actives have a fitted effect of over 20% in size
Target sequence (P02791 2-175 limits assumed): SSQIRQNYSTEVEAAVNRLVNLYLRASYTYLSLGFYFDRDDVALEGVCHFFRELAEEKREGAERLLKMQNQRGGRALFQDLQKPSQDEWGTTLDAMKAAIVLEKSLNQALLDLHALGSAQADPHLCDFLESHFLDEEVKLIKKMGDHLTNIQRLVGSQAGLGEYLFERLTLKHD
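Read-out: endpoint 1-AMA fluorescence, excitation 380 nm and emission 535 nm, after compounds sit 10 min at room temperature with 10 uM horse-spleen apoferritin in 50% saturated 1-AMA/PBS. Values come from four-parameter Hill fits.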
IDH1 R132H inh: inhibitors of human mutant IDH1 R132H. AID 602179. Potency, µM (series often up to 76.6 µM), for inactives: top-dose activity change, negative = inhibition, actives largely listed as inhibitors. IDH1-R132H enzyme, NADPH consumption, diaphorase/resazurin fluorescence. 390,000 tested, 0.093% active. O75874; note: nearly all actives have a fitted effect of over 65% in size
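IDH1-R132H (0.5 ug/mL dispensed) in pH 7.5 Tris buffer was preincubated 30 min with compound, then given a substrate mix of 0.016 mM NADPH and 2 mM alpha-KG for 80 min at room temperature; remaining NADPH was read by diaphorase/resazurin fluorescence.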
TrxR1 inh: blocks rat thioredoxin reductase 1. O89049. recombinant rTrxR1, NADPH fluorescence consumption, selenite substrate. Potency, µM (top dose mostly 114 µM), for inactives: at the top dose activity change, negative = inhibition, usual class: inhibitors. 390,000 tested, 1% active. AID 588453; note: nearly all actives have a fitted effect of over 65% in size
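Rat TrxR1 (90 nM in the dispensed reagent) was pre-reduced with 400 uM NADPH for 5 min at room temperature, then incubated with compound for 15 min. After 400 uM selenite was added, NADPH fluorescence (Ex 340/Em 450 nm) was followed for 8 min.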
TrxR1 substrate: is turned over as a substrate by rat TrxR1; O89049; purified TrxR1 substrate turnover, NADPH consumption readout; Potency, µM (doses to about 114 µM), for inactives: at the top dose activity change, negative = substrate turnover; 390,000 tested, 0.01% active; note: nearly all actives have a fitted effect of over 50% in size
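Rat TrxR1, dispensed at 90 nM, was prereduced with 400 uM NADPH (final) for 5 min at ~22 deg C, then incubated with compound 15 min before 400 uM selenite. A first-read NADPH fluorescence drop versus no-compound background flagged substrates.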
An asterisk follows results filed as active; [ ] = dose if it differs, or a comment. In the library only some 1.3% were active in any assay of this set; here they are far more common. Calls come from the whole dose curve; as a rule, active = well fitted curve in the direction sought with a large enough effect; inconclusive = small, poorly fitted or top-dose-only effect, or another doubt; inactive = no such curve, though single readings can be large; an effect the other way counts as inactive or inconclusive. % is set by controls: 0 for no effect and ±100 for the full control effect; potency is the fitted concentration of half-maximal effect.

Screening O=S(=O)(c1ccc2c(c1)OCCO2)N1CCC(n2cnc3cc(F)ccc32)CC1 returned GALK inhibitor 2%, PKM2 activator 7.1µM*, Apoferritin bind -4%, IDH1 R132H inh 10%, TrxR1 inh 8% and TrxR1 substrate -6%.
For O=C(NC(=S)NC1CCCC1)c1ccccc1 the results were GALK inhibitor 0%, PKM2 activator 1%, Apoferritin bind -23%, IDH1 R132H inh -7%, TrxR1 inh inconclusive and TrxR1 substrate -7%.
COc1ccc(NC(=O)CSc2n[nH]c(N)n2)c([N+](=O)[O-])c1 was read as GALK inhibitor 0%, PKM2 activator 14µM*, Apoferritin bind -7%, IDH1 R132H inh 6%, TrxR1 inh 13% and TrxR1 substrate 1%.
`Cc1ccc(-c2nc3ccccn3c2Nc2ccccc2C)o1` gave TrxR1 inh inconclusive and TrxR1 substrate 149%.
Screening Oc1c(Cl)cc(Cl)c2c1NCCC2 returned GALK inhibitor 0%, PKM2 activator 13%, Apoferritin bind 2%, IDH1 R132H inh 18%, TrxR1 inh 2.2µM* and TrxR1 substrate -7%.
`O=C(Cc1cc(=O)[nH][nH]1)N/N=C/c1c(Cl)cccc1Cl` gave GALK inhibitor -3%, PKM2 activator 28%, Apoferritin bind -12%, IDH1 R132H inh 6%, TrxR1 inh 45µM* and TrxR1 substrate -7%.
For CCCCn1c(=O)[nH]c(=O)c2c1nc(Cn1ncc(Cl)c(Cl)c1=O)n2CCC the results were GALK inhibitor -3%, PKM2 activator 2%, Apoferritin bind -20%, IDH1 R132H inh 3%, TrxR1 inh 50µM* and TrxR1 substrate 11%.
For CC(C)(C)C(=O)CSc1ncnc2c1cnn2Cc1ccccc1 the results were GALK inhibitor 3%, Apoferritin bind inconclusive, IDH1 R132H inh -1%, TrxR1 inh 8% and TrxR1 substrate 1%.
O=C1C2C3C=CC(C4CC34)C2C(=O)N1/N=C/c1ccc(-c2ccc([N+](=O)[O-])cc2)o1 (configuration not stated) was read as GALK inhibitor 2%, PKM2 activator -2%, Apoferritin bind -7%, IDH1 R132H inh 9%, TrxR1 inh 8%[57.1 µM] and TrxR1 substrate 9%[57.1 µM].
COc1ccc(CN2C(=O)C(NC(=O)c3ccccc3OC)(C(F)(F)F)N=C2c2ccccc2)cc1 (configuration not stated) was read as Apoferritin bind -10%, IDH1 R132H inh 2%, TrxR1 inh 4% and TrxR1 substrate -12%.
For COc1ccc(CCNC(=O)CS(=O)Cc2nc(-c3ccccc3Cl)oc2C)cc1OC (configuration not stated) the results were GALK inhibitor -1%, Apoferritin bind -10%, IDH1 R132H inh 5%, TrxR1 inh 27% and TrxR1 substrate 7%.
`O=C(O)C1Nc2c(cccc2C(F)(F)F)C2C=CCC12` (configuration not stated) gave GALK inhibitor -1% and Apoferritin bind -14%.
CN(C)c1ccc(/C=C/c2ccc3cc(N)ccc3n2)cc1 was read as TrxR1 inh 1% and TrxR1 substrate 0%.
Cc1ccccc1C(=O)N/N=C/c1ccc([N+](=O)[O-])s1 was read as GALK inhibitor -2%, PKM2 activator -5%, Apoferritin bind -20%, IDH1 R132H inh 8%, TrxR1 inh inconclusive and TrxR1 substrate -12%.
For CCn1c(=O)c(C(=O)Nc2ccc(C(C)=O)cc2)nc2ccccc21 the results were Apoferritin bind -4%, IDH1 R132H inh -6%, TrxR1 inh 2% and TrxR1 substrate -1%.
For Cc1ccc(CNC(=O)CCS(=O)(=O)c2cc(Br)cc3c2N(C(=O)C2CC2)CC3)o1 the results were GALK inhibitor 2%, PKM2 activator 7.9µM*, Apoferritin bind -18%, IDH1 R132H inh 9%, TrxR1 inh -59% and TrxR1 substrate 11%[57.1 µM].
For COc1cc(CNc2ccc3c(c2)CCC3)cc(OC)c1O the results were GALK inhibitor 0%, PKM2 activator -3%, Apoferritin bind -17%, IDH1 R132H inh 5%, TrxR1 inh 0.4µM* and TrxR1 substrate 7%.
Cc1ccc(C)c(N2CCN(C(=O)c3cc4c(=O)n(Cc5cccnc5)ccc4nc3C)CC2)c1 was read as Apoferritin bind -16%, IDH1 R132H inh 0%, TrxR1 inh 18%[57.1 µM] and TrxR1 substrate 2%[57.1 µM].
CCN(Cc1ccccc1)Cc1c(O)ccc2c(=O)c(-c3ccccc3Cl)c(C(F)(F)F)oc12 was read as Apoferritin bind -8%, TrxR1 inh 7% and TrxR1 substrate 1%.
For Cc1[nH][nH]c(=O)c1C(c1c(C)[nH][nH]c1=O)c1cn(Cc2ccc(Cl)c(Cl)c2)c2ccccc12 the results were GALK inhibitor 2%, PKM2 activator 2%, Apoferritin bind inconclusive, IDH1 R132H inh -10%, TrxR1 inh inconclusive and TrxR1 substrate 56µM*.
Screening C=CCc1cccc(CNc2nc3ccccc3n2C)c1O returned GALK inhibitor 0%, PKM2 activator 32µM*, Apoferritin bind -16%, IDH1 R132H inh 1%, TrxR1 inh -4% and TrxR1 substrate -12%.
Screening CC(=O)N1CCc2ccc(S(=O)(=O)Nc3ccccc3Cl)cc21 returned GALK inhibitor 1%, PKM2 activator 13µM*, Apoferritin bind -6%, IDH1 R132H inh 1%, TrxR1 inh 29% and TrxR1 substrate 2%.
For Cc1ccc(C)c(C(=O)CSc2n[nH]c(C)n2)c1 the results were GALK inhibitor 3%, PKM2 activator -3%, Apoferritin bind -11%, IDH1 R132H inh 0%, TrxR1 inh 35µM* and TrxR1 substrate -3%.
Screening CCCCOc1c(Br)cc(/C=C2\N=C(C)OC2=O)cc1OCC returned GALK inhibitor -7%, PKM2 activator 8%, Apoferritin bind -18%, IDH1 R132H inh inconclusive, TrxR1 inh 40µM* and TrxR1 substrate 1%.
Screening Cc1ccc(S(=O)(=O)N2CCN(C(=O)CSc3nncs3)CC2)cc1 returned GALK inhibitor 0%, PKM2 activator 18µM*, Apoferritin bind -5%, IDH1 R132H inh 0%, TrxR1 inh 10% and TrxR1 substrate -5%.
`Nn1c(SCC(=O)Nc2ccc(F)c(F)c2)nnc1C1CCCCC1` gave GALK inhibitor 0%, PKM2 activator -1%, Apoferritin bind 4.5µM*, IDH1 R132H inh 1%, TrxR1 inh 5%[57.1 µM] and TrxR1 substrate 9%[57.1 µM].
Screening Cc1cc(C)cc(N2CC(c3nc(-c4ccccc4C)no3)CC2=O)c1 (configuration not stated) returned Apoferritin bind 119%, IDH1 R132H inh -1%, TrxR1 inh 6%[57.1 µM] and TrxR1 substrate -6%[57.1 µM].
CCNC(=O)NC(=O)COC(=O)c1ccccc1SCC(=O)NC(=O)NCC was read as GALK inhibitor 2%, PKM2 activator -20%, Apoferritin bind -8%, IDH1 R132H inh 27%, TrxR1 inh 35µM* and TrxR1 substrate 57%.

Assay outcomes as filed in PubChem BioAssay.
